In all, about 16,000 compounds went through this assay and about 70 (0.4%) were called active. What follows is part of a selection rich in actives, with near analogues and random picks from the rest. A number with no mark means an inactive call. No stated cut-off is given here; in the data, active means inhibition above about 75%; inactive means the rest.
Test: counter-screen for Nox1 inhibitors: inhibitors of luminol chemiluminescence (AID 1823)
Conditions: HRP/luminol/H2O2 chemiluminescence counterscreen; at 6.7 µM; stronger effect = higher value

Row | SMILES | inhibition [%]
1 | O=C1c2ccccc2C(=O)N1CCCN1CCN(Cc2c(F)cccc2Cl)CC1 | -3.51
2 | CN(C)/C=C1/C(=O)NN=C1CSc1ccc(Cl)cc1 | -3.51
3 | CCOC(=O)c1cc(CC)sc1NC(=O)c1cccnc1Oc1ccccc1 | 0.49
4 | CSc1sc(C(=O)NC2CC2)c(-c2ccc(Cl)cc2)c1C#N | 2.76
5 | O=C(CCN1CCN(C(c2ccccc2)c2ccccc2)CC1)c1ccccc1 | -3.01
6 | CCOC(=O)C(O)(NC(=O)Nc1ccccc1)C(F)(F)F (stereo unspecified) | -5.95
7 | Cc1oc(-c2ccc(Cl)cc2)cc1C(=O)N1CCOCC1 | -4.96
8 | Cc1[nH]c2ccccc2c1Sc1ccc(Cl)cc1 | -11.5
9 | CSc1nsc(SC)c1C(=O)Nc1cc(C(F)(F)F)cc(C(F)(F)F)c1 | 1.1
10 | COc1cccc(NC(=S)NNC(=S)NC2CC3CCC2C3)c1 (stereo unspecified) | 5.57
11 | O=C(O)CCC(=O)Nc1ccc2c(c1)OCCCO2 | -0.93
12 | Cc1nn(C)c(C)c1Sc1nccc(-c2cccnc2)n1 | -8.26
13 | CSc1sc(NC(=O)N2CCOCC2)c(-c2ccc(Cl)cc2)c1C#N | 3.63
14 | Oc1c(Cl)c(Cl)c(Cl)c2ccccc12 | 4.73
15 | COc1ccc2c(OC(C)=O)coc2c1 | -1.52
16 | CCOC(=O)C(NC(=O)c1ccco1)(Nc1cc(C)ccn1)C(F)(F)F (stereo unspecified) | -2.71
17 | O=C(Nc1ccc(Cl)cc1)c1csc(COc2ccc3nonc3c2)n1 | 3.82
18 | C/C(=N\NC(N)=S)c1ccncc1 | 15
19 | O=C(NCc1cccnc1)c1cnc2ccccc2n1 | -0.07
20 | COc1ccc(C2CC(c3cccs3)=Nc3ccccc3S2)c(Cl)c1OC (stereo unspecified) | -0.88
21 | COC(=O)c1c(C(=O)OC)c2n(c1C)CCS2 | -2.55
22 | Cc1ccc(SCC(=O)Nc2ccc(F)cc2F)cc1 | -8.4

Row | SMILES | inhibition [%]
23 | FC(F)(F)c1ccc(-n2cn[nH]c2=S)cc1 | 53.1
24 | c1ccc(-c2nsc(N3CCNCC3)n2)cc1 | -5
25 | Cn1cc(Cl)c(/C=C(\C#N)C(N)=O)n1 | -6.34
26 | O=C1Nc2ccccc2C12NNC(=S)NN2 | 7.82
27 | Cc1cc(C2=CSC3=NCCN23)ccc1Cl | 36.3
28 | CC(C)(C)NC(=O)N/N=C/c1[nH]ncc1Br | -2.94
29 | O=C1COCC(=O)N1c1ccc2c(c1)OCO2 | -6.14
30 | COC(=O)CCN1CCc2cc(N=Nc3ccc(C(F)(F)F)cc3)ccc21 | 17.7
31 | O=C(O)CC1(CC(=O)Nc2ccc(N3CCCCC3)cc2)CCCCC1 | -6.38
32 | Cn1cc(C(=O)c2ccc(Cl)cc2)cc1/C=C(\C#N)S(=O)(=O)c1ccc(C(F)(F)F)cn1 | 2.9
33 | Cc1ccc(N=C2SC3(CC3)C(=O)N2c2ccc(C)cc2)cc1 | -0.15
34 | COc1ccc2cc(/C(C)=N/OC(=O)Nc3ccccc3)ccc2c1 | -18.6
35 | OCCNC(=S)Nc1ccccc1-c1ccccc1 | 0.57
36 | CN(Cc1nnc(-c2ccc3ccccc3c2)o1)c1nnc(C(F)(F)F)s1 | -4.66
37 | O=C(NNc1ccccc1C(F)(F)F)NS(=O)(=O)c1ccc(Cl)cc1 | -2.61
38 | CO/N=C(/C)c1ccc2c(c1)CCO2 | -0.06
39 | O=c1[nH]/c(=C/c2ccc(OC(F)(F)F)cc2)c(=O)[nH]/c1=C/c1ccc(OC(F)(F)F)cc1 | 0.16
40 | CC1=NOC(=O)/C1=C\c1ccccc1 | 3.43
41 | O=C(Nc1ccc(C(F)(F)F)cn1)c1ccc(Oc2cc(Cl)cc(Cl)c2)o1 | 0.64
42 | O=C(c1ccc(F)cc1)C1CCN(Cc2cn[nH]c2-c2ccccc2)CC1 | 0.3
43 | CSc1sc(C(N)=O)cc1C#N | -6.88
44 | N/C(Cc1cccs1)=N\OC(=O)c1ccccc1 | -0.54

Row | SMILES | inhibition [%]
45 | CC(C)(C)c1ccc(C(=O)CC(N)=O)cc1 | 6.19
46 | N/C(=N\OC(=O)c1cccc(Cl)c1)c1ccc2nonc2c1 | -0.67
47 | O=C(Nc1ccccc1)Nc1nc2ccccc2s1 | -7.1
48 | CCOC(=O)c1c(-c2ccco2)csc1NC(=O)Nc1ccc(Cl)cc1 | 3.19
49 | CC(=O)Nc1ccc(NC(=O)c2cc(C)ccc2[N+](=O)[O-])c(C)c1 | 0.85
50 | O=C(Nc1ccccc1C(=O)NCc1c(F)cccc1Cl)c1ccccc1Cl | 4.86
51 | O=C(NCCO)NCCSc1ccc(F)cc1 | -2.48
52 | CCOC(=O)c1c[nH]n2c(=O)c3c(nc12)CCC3 | 0.29
53 | CCCCCCNC(=O)NCCCCCC | -3.83
54 | Cc1c(N/N=C(\C#N)c2nc3ccccc3[nH]2)c(=O)n(-c2ccccc2)n1C | 7.97
55 | O=c1c2cc(-c3ccccc3)sc2nc2n1N=C(c1cccs1)CS2 | -0.02
56 | O=C(CSc1ccc(Cl)cc1)NCCSCc1ccco1 | -0.61
57 | O=C(CN1CCOCC1)NNC(=O)c1cccs1 | 3.1
58 | CN(C(=O)Nc1ccc(Cl)cc1)n1cnc2ccccc2c1=O | -2.37
59 | CC(C)N(C(=O)c1ccc(-c2ccccc2F)cc1)C(C)C | -5.07
60 | Cc1ccc(S(C)(=O)=NC(=O)NS(=O)(=O)Oc2ccc(Cl)cc2Cl)cc1 (stereo unspecified) | 2.88
61 | N#C/C=C/c1ccc(C(F)(F)F)cc1[N+](=O)[O-] | 1.6
62 | CCOC(=O)O/N=C(\N)c1ccc(Cl)cc1 | -3.37
63 | COC(=O)C(C#N)c1ccc(C(F)(F)F)cc1[N+](=O)[O-] (stereo unspecified) | 4.34
64 | COc1ccc(/C(C)=N/Nc2c([N+](=O)[O-])cc(C(F)(F)F)cc2[N+](=O)[O-])cc1CC#N | -5.96
65 | Cc1c(S(=O)(=O)c2ccc(Cl)cc2)csc1C(=O)Nc1ccc2c(c1)OCCO2 | 0.51
66 | CC1(NC(=O)OCc2ccccc2)CC1NC(=O)OCc1ccccc1 (stereo unspecified) | 1.98

— PubChem BioAssay AID1823 (The Scripps Research Institute Molecular Screening Center, 2009)
